Key:
[1] = biological target: T1, Ephrin type-B receptor 2 (Homo sapiens) (UniProt P29323); settings: at 1 µM
T1 sequence (whole entry): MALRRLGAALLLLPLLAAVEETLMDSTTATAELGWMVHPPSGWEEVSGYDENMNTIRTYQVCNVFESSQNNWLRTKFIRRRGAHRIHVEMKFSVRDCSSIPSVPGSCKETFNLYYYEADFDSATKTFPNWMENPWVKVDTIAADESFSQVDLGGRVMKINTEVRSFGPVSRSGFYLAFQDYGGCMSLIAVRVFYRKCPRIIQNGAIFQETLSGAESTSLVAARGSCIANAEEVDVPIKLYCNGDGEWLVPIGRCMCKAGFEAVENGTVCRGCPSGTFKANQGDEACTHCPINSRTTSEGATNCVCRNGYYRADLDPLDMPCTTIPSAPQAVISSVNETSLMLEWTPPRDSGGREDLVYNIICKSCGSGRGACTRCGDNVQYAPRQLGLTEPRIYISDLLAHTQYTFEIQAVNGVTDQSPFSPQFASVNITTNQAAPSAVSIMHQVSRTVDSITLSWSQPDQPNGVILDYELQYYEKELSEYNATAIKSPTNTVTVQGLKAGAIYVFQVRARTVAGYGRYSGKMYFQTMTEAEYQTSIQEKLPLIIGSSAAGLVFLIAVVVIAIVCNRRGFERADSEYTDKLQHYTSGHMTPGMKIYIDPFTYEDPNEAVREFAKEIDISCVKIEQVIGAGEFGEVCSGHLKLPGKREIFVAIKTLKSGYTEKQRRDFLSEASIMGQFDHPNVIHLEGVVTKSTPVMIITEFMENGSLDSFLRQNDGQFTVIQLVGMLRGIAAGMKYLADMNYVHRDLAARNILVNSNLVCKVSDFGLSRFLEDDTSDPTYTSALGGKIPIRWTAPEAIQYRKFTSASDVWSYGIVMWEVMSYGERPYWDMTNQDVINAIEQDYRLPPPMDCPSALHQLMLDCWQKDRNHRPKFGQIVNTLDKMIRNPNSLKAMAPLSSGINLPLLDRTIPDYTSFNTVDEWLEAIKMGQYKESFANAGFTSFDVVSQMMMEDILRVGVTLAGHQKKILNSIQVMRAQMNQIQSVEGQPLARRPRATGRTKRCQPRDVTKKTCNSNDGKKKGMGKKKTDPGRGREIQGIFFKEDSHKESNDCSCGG

[2] = biological target: T2, Ephrin type-B receptor 3 (Homo sapiens) (UniProt P54753); settings: at 0.1 µM
T2 sequence (whole entry): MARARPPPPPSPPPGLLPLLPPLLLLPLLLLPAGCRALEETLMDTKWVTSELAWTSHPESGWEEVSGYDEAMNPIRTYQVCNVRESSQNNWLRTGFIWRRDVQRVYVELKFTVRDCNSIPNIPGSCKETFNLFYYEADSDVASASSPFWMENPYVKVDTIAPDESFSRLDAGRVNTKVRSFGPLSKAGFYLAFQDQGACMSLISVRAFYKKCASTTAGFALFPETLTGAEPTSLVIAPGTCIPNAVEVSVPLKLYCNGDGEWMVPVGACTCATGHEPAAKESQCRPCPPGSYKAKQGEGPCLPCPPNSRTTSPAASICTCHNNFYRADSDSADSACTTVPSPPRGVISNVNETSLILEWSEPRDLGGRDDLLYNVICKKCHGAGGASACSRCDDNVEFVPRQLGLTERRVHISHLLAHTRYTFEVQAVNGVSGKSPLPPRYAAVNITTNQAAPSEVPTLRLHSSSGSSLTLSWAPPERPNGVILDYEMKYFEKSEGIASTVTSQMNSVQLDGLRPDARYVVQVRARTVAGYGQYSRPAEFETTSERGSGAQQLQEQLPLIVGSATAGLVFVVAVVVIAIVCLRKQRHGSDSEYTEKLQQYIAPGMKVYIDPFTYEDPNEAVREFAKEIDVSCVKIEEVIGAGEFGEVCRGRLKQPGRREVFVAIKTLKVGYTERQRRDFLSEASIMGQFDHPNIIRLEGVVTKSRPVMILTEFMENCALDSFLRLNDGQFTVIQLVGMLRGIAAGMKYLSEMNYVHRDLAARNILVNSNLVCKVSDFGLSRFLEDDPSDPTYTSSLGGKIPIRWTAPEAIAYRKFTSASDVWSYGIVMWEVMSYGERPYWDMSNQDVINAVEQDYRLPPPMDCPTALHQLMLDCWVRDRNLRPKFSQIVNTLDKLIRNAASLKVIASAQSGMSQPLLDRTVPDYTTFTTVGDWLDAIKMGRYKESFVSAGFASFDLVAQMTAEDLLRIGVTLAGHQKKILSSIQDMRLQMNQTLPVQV

[3] = biological target: T2, Ephrin type-B receptor 3 (Homo sapiens); settings: at 1 µM
[4] = biological target: T3, Ephrin type-B receptor 4 (Homo sapiens) (UniProt P54760); settings: at 0.1 µM
T3 sequence (whole entry): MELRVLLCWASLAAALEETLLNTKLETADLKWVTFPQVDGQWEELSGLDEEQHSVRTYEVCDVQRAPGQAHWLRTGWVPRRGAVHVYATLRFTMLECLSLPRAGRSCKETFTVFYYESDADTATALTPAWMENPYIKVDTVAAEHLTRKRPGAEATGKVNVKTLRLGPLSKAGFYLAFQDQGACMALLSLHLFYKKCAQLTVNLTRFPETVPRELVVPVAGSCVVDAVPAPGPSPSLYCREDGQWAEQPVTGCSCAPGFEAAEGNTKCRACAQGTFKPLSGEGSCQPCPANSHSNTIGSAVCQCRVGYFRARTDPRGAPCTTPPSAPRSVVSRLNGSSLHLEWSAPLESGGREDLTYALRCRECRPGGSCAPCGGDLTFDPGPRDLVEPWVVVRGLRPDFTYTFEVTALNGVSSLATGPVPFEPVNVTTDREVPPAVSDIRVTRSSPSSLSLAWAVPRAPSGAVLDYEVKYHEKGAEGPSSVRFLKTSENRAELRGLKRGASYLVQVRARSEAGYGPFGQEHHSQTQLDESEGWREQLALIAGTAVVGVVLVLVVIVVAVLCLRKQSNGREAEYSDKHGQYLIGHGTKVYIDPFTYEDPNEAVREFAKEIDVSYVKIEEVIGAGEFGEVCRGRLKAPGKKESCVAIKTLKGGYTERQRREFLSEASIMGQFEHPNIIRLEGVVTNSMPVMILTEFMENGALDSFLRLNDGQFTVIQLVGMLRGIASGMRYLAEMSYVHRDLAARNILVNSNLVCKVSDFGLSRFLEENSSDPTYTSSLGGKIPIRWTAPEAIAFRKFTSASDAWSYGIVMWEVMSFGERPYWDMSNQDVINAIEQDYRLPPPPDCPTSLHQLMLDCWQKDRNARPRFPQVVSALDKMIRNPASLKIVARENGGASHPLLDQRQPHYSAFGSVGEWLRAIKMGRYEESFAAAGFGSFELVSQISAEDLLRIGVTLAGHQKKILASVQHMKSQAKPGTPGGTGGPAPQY

[5] = biological target: T3, Ephrin type-B receptor 4 (Homo sapiens); settings: at 1 µM
[6] = biological target: Receptor tyrosine-protein kinase erbB-2 (Homo sapiens) (UniProt P04626); settings: at 0.1 µM
[7] = biological target: Receptor tyrosine-protein kinase erbB-2 (Homo sapiens) (UniProt P04626); settings: at 1 µM
[8] = biological target: Receptor tyrosine-protein kinase erbB-4 (Homo sapiens) (UniProt Q15303); settings: at 0.1 µM
[9] = biological target: Receptor tyrosine-protein kinase erbB-4 (Homo sapiens) (UniProt Q15303); settings: at 1 µM
[10] = biological target: Tyrosine-protein kinase Fer (Homo sapiens) (UniProt P16591); settings: at 0.1 µM
[11] = biological target: Tyrosine-protein kinase Fer (Homo sapiens) (UniProt P16591); settings: at 1 µM
[12] = biological target: Tyrosine-protein kinase Fes/Fps (Homo sapiens) (UniProt P07332); settings: at 0.1 µM
[13] = biological target: Tyrosine-protein kinase Fes/Fps (Homo sapiens) (UniProt P07332); settings: at 1 µM
[14] = biological target: Fibroblast growth factor receptor 1 (Homo sapiens) (UniProt P11362); settings: at 0.1 µM
[15] = biological target: Fibroblast growth factor receptor 1 (Homo sapiens) (UniProt P11362); settings: at 1 µM
[16] = biological target: Fibroblast growth factor receptor 2 (Homo sapiens) (UniProt P21802); settings: at 0.1 µM
[17] = biological target: Fibroblast growth factor receptor 2 (Homo sapiens) (UniProt P21802); settings: at 1 µM
[18] = biological target: Fibroblast growth factor receptor 3 (Homo sapiens) (UniProt P22607); settings: at 0.1 µM
[19] = biological target: Fibroblast growth factor receptor 3 (Homo sapiens) (UniProt P22607); settings: at 1 µM
[20] = biological target: Fibroblast growth factor receptor 4 (Homo sapiens) (UniProt P22455); settings: at 0.1 µM;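 further: values are mean percent inhibition of FGFR4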

Fibroblast growth factor receptor 3 (Homo sapiens), sequence (P22607 23-806 limits assumed): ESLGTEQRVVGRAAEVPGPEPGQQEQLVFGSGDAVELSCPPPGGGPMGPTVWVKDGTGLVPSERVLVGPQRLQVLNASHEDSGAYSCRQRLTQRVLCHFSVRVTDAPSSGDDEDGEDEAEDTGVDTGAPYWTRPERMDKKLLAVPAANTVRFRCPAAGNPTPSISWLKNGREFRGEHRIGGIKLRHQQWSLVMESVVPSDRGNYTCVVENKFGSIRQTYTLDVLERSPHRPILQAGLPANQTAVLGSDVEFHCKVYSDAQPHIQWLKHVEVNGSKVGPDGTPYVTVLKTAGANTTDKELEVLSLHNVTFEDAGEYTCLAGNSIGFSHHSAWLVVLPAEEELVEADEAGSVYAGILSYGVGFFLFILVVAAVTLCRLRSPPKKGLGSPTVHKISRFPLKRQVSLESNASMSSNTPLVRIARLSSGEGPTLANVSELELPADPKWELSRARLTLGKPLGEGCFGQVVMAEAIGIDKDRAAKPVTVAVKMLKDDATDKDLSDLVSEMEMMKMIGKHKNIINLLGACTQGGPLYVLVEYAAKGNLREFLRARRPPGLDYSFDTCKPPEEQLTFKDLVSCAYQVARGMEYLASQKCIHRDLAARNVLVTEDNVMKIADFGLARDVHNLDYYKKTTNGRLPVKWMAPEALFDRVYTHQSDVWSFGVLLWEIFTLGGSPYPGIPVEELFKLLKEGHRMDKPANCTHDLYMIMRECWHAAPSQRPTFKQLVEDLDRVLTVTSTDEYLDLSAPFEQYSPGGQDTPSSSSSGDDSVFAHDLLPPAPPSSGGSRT
Fibroblast growth factor receptor 1 (Homo sapiens), sequence (P11362 22-822 limits assumed): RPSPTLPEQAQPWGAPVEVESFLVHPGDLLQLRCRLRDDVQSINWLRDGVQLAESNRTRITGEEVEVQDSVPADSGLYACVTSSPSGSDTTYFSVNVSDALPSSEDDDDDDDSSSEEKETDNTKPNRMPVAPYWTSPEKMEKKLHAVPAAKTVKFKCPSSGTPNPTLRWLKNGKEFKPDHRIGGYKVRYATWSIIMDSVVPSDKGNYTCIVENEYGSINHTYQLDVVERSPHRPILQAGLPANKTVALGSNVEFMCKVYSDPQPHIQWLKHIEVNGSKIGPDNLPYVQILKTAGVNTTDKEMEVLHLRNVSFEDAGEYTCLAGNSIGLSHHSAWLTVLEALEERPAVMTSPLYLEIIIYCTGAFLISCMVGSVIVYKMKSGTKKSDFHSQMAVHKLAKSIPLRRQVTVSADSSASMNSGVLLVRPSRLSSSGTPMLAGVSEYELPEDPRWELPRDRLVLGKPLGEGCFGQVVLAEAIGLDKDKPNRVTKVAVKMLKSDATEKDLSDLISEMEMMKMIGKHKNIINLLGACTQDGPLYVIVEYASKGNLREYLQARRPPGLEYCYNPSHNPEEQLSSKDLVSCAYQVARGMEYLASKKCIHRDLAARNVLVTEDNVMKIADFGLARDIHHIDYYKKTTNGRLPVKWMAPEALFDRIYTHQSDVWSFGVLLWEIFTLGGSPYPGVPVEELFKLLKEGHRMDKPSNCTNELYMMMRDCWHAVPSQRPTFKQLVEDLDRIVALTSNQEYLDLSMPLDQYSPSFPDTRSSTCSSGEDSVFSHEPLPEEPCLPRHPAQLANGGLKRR
Tyrosine-protein kinase Fes/Fps (Homo sapiens), sequence (P07332 whole entry): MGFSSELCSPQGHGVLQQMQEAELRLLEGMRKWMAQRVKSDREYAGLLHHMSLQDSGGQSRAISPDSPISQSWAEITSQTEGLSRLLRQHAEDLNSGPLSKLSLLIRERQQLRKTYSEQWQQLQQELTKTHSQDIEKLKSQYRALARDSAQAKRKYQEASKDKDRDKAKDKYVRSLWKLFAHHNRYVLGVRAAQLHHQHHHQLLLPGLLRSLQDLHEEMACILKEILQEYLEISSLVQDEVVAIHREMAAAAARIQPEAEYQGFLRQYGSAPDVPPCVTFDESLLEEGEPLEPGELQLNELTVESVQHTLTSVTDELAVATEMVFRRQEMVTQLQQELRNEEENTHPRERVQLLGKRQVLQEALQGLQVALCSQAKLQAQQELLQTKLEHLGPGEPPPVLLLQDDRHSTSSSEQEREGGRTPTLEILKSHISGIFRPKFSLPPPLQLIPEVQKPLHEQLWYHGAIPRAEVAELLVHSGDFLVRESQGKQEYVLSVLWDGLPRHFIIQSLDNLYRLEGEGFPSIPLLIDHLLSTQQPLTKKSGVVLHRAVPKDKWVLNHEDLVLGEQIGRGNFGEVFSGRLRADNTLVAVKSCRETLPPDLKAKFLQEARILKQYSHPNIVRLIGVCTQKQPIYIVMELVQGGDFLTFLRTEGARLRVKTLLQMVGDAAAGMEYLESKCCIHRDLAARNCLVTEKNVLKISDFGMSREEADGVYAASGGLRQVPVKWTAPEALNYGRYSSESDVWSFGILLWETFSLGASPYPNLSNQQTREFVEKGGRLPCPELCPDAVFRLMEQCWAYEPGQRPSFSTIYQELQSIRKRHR
Fibroblast growth factor receptor 2 (Homo sapiens), sequence (P21802 22-821 limits assumed): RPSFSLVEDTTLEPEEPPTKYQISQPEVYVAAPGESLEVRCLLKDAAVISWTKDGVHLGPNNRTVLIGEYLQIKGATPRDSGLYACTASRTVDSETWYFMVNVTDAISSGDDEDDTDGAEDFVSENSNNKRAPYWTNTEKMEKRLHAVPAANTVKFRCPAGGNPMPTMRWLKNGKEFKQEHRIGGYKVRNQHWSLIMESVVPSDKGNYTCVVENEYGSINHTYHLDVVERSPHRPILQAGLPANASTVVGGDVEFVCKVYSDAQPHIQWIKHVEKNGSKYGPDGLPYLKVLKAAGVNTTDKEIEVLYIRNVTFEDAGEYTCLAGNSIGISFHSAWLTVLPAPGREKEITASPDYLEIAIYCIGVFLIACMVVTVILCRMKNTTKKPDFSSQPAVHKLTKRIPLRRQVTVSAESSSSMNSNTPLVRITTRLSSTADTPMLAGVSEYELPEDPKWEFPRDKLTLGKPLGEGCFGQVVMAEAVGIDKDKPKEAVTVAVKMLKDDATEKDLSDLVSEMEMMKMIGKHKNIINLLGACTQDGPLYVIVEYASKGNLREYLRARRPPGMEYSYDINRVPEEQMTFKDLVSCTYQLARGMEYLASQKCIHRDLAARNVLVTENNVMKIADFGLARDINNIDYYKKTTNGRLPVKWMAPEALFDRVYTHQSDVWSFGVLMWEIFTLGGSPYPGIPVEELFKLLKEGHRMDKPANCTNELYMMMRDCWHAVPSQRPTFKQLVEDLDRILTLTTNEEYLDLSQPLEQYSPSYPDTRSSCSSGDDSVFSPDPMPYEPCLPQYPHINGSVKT
Receptor tyrosine-protein kinase erbB-4 (Homo sapiens), sequence (Q15303 whole entry): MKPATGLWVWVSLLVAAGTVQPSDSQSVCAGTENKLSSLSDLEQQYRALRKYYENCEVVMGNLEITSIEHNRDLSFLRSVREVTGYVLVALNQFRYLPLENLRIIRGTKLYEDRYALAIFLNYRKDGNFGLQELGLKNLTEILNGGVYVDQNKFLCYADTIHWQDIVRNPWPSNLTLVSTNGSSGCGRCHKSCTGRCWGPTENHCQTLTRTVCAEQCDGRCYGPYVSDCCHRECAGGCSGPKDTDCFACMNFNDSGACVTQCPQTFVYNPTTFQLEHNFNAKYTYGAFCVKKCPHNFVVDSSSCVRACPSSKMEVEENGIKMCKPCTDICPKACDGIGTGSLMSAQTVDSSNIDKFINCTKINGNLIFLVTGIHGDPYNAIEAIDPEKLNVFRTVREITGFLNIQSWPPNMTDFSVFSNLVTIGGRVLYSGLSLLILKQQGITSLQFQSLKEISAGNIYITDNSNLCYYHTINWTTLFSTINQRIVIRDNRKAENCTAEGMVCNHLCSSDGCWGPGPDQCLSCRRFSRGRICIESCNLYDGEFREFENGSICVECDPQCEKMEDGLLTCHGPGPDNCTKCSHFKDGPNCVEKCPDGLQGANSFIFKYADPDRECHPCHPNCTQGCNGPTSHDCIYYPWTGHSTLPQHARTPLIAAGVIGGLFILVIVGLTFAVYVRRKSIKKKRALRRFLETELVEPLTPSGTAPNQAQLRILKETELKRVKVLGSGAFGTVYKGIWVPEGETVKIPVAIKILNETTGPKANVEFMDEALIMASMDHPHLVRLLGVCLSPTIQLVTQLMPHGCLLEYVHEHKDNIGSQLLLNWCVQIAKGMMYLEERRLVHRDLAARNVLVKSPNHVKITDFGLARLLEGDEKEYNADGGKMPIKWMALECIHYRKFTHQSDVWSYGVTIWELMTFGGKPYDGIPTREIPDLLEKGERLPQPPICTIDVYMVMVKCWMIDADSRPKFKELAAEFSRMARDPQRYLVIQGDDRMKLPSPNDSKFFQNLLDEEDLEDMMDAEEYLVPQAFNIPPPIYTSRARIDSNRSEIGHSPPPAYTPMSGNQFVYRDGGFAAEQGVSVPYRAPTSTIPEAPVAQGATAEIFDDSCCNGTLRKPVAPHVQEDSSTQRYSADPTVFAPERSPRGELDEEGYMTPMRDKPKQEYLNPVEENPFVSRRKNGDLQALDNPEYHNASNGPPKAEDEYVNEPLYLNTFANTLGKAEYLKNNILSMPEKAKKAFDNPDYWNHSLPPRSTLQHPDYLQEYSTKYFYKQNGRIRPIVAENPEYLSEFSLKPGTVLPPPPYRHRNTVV

| SMILES | inhibition [1] [%] | inhibition [2] [%] | inhibition [3] [%] | inhibition [4] [%] | inhibition [5] [%] | inhibition [6] [%] | inhibition [7] [%] | inhibition [8] [%] | inhibition [9] [%] | inhibition [10] [%] | inhibition [11] [%] | inhibition [12] [%] | inhibition [13] [%] | inhibition [14] [%] | inhibition [15] [%] | inhibition [16] [%] | inhibition [17] [%] | inhibition [18] [%] | inhibition [19] [%] | inhibition [20] [%] |
| --- | --- | --- | --- | --- | --- | --- | --- | --- | --- | --- | --- | --- | --- | --- | --- | --- | --- | --- | --- | --- |
| CC(=O)NCc1cccc(C#Cc2cncnc2Nc2ccc(OCc3cccc(F)c3)c(Cl)c2)c1 | -0.33 | 2.82 | 2.99 | 0.57 | 2.91 | -0.95 | -0.83 | 11.6 | 50.4 | 2.72 | 0.86 | 0.32 | 0.52 | -0.81 | -0.46 | -2.84 | -0.08 | 0.88 | 0.49 | 0.41 |
| CCN(CC)S(=O)(=O)c1ccc(OC)c(Nc2ncc(-c3ccccc3)o2)c1 | 15.1 | 3.77 | 0.54 | 0.17 | 7.93 | 0.91 | 2.81 | 7.08 | 6.51 | 0.84 | 4.52 | 0.12 | -0.42 | 0.18 | 23.7 | 15 | 54.6 | 18.4 | 59.5 | 2.44 |
| COc1cccc(-n2ncc3c(N/N=C/c4ccc(F)cc4)ncnc32)c1 | 11.3 | 4.19 | 3.79 | 1.79 | 3.45 | 2.86 | 4.41 | 10.8 | 11.2 | 2.73 | 4.95 | 2.58 | 3.42 | 2.86 | -0.23 | 6.26 | 8.02 | 6.59 | 6.78 | -0.12 |
| c1ccc(COc2ccc(Nc3ncnc4ccc(-c5ccco5)cc34)cc2)cc1 | 1.06 | 0.82 | 3.5 | -0.6 | 1.67 | -0.16 | 20 | 20.1 | 79.3 | 1.72 | 4.05 | 2.03 | 1.74 | -8.22 | -7.82 | 1.65 | 8.16 | 2.01 | 7.69 | 3.87 |
| CN1CCC(n2cnc(-c3ccc(F)cc3)c2-c2ccnc(Nc3ccccc3)n2)CC1 | 44.1 | 4.66 | 2.3 | 3.77 | 12.6 | 5.05 | 15.9 | 10.6 | 27.2 | 1.86 | 4.62 | 2.34 | 3.11 | 1.2 | -0.76 | 2.32 | 4.35 | 4.39 | 0.24 | 0.09 |
| CC(=O)Nc1cccc(C#Cc2cncnc2Nc2ccc(OCc3cccc(F)c3)c(Cl)c2)c1 | 10.7 | 4.08 | 0.84 | 1.66 | 2.84 | 0.38 | 10.5 | 20.5 | 57.1 | 1.31 | 1.14 | 3.02 | 3.58 | 5.54 | 8.04 | 2.27 | 5.67 | 4.66 | 5.53 | 0.9 |
| COc1cccc(-c2c[nH]c3c(N/N=C/c4ccncc4)ncnc23)c1 | 25.9 | 3.32 | -5.7 | 3.21 | 13.5 | 0.26 | 2.47 | 8.94 | 21.9 | 4.27 | 8.57 | 1.82 | 2.81 | 0.74 | 6.34 | 1.79 | 9.49 | 4.63 | 8.05 | 4.93 |
| Fc1cccc(COc2ccc(Nc3ncnc4sc(-c5ccco5)cc34)cc2Cl)c1 | 8.15 | 5.55 | 4.99 | 4 | 2.19 | -0.58 | 14.7 | 28.4 | 75.8 | 1.71 | 3.22 | 3.4 | 2.89 | 1.73 | 5.35 | 4.08 | 8.41 | 5.53 | 5.9 | 0.31 |
| Nc1ncc(-c2cccc(S(N)(=O)=O)c2)c2scc(-c3ccc(F)c(Cl)c3)c12 | 88.7 | 9.18 | 22 | 49.3 | 87.1 | 4.06 | 6.32 | 13.2 | 29.6 | 5.25 | 30 | 4 | 7.1 | 2.01 | 16.1 | 8.86 | 32.8 | 6.12 | 23.3 | 2.27 |
| COC(=O)Nc1nc2ccc(Oc3ccc(NC(=O)Nc4cccc(Cl)c4)cc3)cc2[nH]1 | 68 | 4.58 | 5.18 | 4.66 | 14.4 | -0.47 | 5.3 | 6.76 | 9.87 | 1.61 | 2.41 | 1.11 | 0.57 | 2.31 | 9.33 | 2.67 | 2.53 | 2.97 | 2.72 | 0.5 |
| CNC(=O)c1cncc(/C=C/c2ccccc2Cl)c1 | 8.47 | -1.27 | 1.05 | -0.2 | 4.63 | 0.54 | 5.61 | 3.2 | 8.96 | 2.91 | 3.78 | 0.21 | 0.02 | -1 | -1.84 | -1.98 | 4.23 | 0.84 | 1.98 | 1.47 |
| CCNC(=O)O[C@H]1CN[C@H](C#Cc2cc3ncnc(Nc4ccc(OCc5cccc(F)c5)c(Cl)c4)c3s2)C1 | 4.8 | 3.91 | 5.16 | 3.25 | 4.36 | 8.63 | 60.4 | 94.2 | 101 | 4.88 | -0.34 | 2.67 | 3.23 | 3.91 | 4.51 | 2.71 | 4.31 | 4.87 | 4.14 | 1.14 |
| CCn1cc(-c2ccnc3[nH]ccc23)c(-c2cccc(NC(=O)Nc3ccc(OCc4ccccc4)cc3)c2)n1 | -2.78 | 0.02 | 0.9 | -1.27 | 3.47 | 2.85 | 2.75 | 9.5 | 63.5 | 0.08 | 5.87 | 0.81 | 2.87 | -0.96 | -2.55 | -0.49 | 0.34 | -0.88 | 0.39 | -0.55 |

Source: ChEMBL document CHEMBL1961873, “Compounds: GSK PKIS; Assays: Nanosyn kinase panel” (2012)
